Assay results: article PMC10726135, “HNF4α isoforms regulate the circadian balance between carbohydrate and lipid metabolism in the liver”
The full ranking holds about 18,000 sequences; the median of “log2 normalized intensity” is about 0.36, and the highest 2% start at about 7.3. Many of the other results were omitted from the sample, so the highest values are more common in it than they were.

The sequences below were run against T1, HNF4alpha8 (COS-7 nuclear extract) (Homo sapiens, UniProt P41235-5 1-452) (assay: protein-binding microarray; COS-7 nuclear extract on double-stranded Agilent 4x180k PBM; binding buffer, salt, pH and temperature not given in the material; high values mean tight binding). Conditions: chain copies: 2; label: 3' end of strand 1 on the slide; dsDNA, one strand shown.
T1 sequence: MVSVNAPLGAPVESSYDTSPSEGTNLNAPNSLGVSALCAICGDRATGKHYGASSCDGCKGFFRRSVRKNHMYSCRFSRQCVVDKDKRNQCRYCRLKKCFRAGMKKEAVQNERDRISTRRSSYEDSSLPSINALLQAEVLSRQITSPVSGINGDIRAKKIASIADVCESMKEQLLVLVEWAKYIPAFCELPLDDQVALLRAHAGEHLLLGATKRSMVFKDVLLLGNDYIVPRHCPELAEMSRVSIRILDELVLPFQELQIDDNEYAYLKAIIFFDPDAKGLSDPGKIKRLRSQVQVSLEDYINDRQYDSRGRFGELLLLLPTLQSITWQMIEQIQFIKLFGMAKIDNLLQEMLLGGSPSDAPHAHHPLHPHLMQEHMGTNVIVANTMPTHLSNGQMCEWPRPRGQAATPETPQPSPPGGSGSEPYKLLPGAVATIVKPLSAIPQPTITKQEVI
Summary of the method: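 COS-7 cells were transiently transfected by CaPO4 with an expression vector for a human HNF4α isoform, and nuclear extracts were prepared from them. The extracts were applied to a custom Agilent SurePrint G3 4x180k array of double-stranded ~60-nt oligonucleotides, with ~44,000 test sequences spotted in quadruplicate. An Agilent G2565CA scanner imaged bound HNF4α at 2-µm resolution. Binding signal is the background-corrected, normalized gProcessedSignal from Agilent software.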

Sequence	binding signal
TCACAATGGGGCATGACTTGTTATCACCTGGCCTAGGGAGATTAGAGTATCGGTCGA	0.285 log2 normalized intensity
TCCAACCTGTTCTTTTGAGCTGTGGTTAAGGCCTAGGGAGATTAGAGTATCGGTCGA	1.73 log2 normalized intensity
TCCTCAGGGAATTTCTAGGTTTGATCTTTGGCCTAGGGAGATTAGAGTATCGGTCGA	3.49 log2 normalized intensity
TGGTGCAAAGGTCAGGACAAGGCTCTGGTGGCCTAGGGAGATTAGAGTATCGGTCGA	4.55 log2 normalized intensity
CCAACACAGAAGCCTTTTGTTCTTTGTGTGGCCTAGGGAGATTAGAGTATCGGTCGA	1.47 log2 normalized intensity
AGAAAACACAGAGATCTGATCAAAGGTCATGCCTAGGGAGATTAGAGTATCGGTCGA	6.61 log2 normalized intensity
GGTGATGTGAACCTCGATCCCTGGCTAAGGGCCTAGGGAGATTAGAGTATCGGTCGA	2.38 log2 normalized intensity
GTCTAGCGCAAATGATCAAAGGTTGGTTTTGCCTAGGGAGATTAGAGTATCGGTCGA	4.43 log2 normalized intensity
TGACAACTGAATGTGACCTTTTGGACCACAGCCTAGGGAGATTAGAGTATCGGTCGA	7.4 log2 normalized intensity
TACAGAATTCTCATGGAGGACTTTGGCCTTGCCTAGGGAGATTAGAGTATCGGTCGA	7.81 log2 normalized intensity
GGTCAGCAATGTGGACTTTGTCCTGTGGGCGCCTAGGGAGATTAGAGTATCGGTCGA	8.67 log2 normalized intensity
GGGGAGGGCATGGACTTTGGAATTAAGGAGGCCTAGGGAGATTAGAGTATCGGTCGA	5.91 log2 normalized intensity
GCAGCTCTTTACAAAGCCCATGCTGGACCCGCCTAGGGAGATTAGAGTATCGGTCGA	4.69 log2 normalized intensity
ACAGCACTGACCTTTGAGAGTCAACACTGAGCCTAGGGAGATTAGAGTATCGGTCGA	3.53 log2 normalized intensity
GATAAAGCAGGTTGTACCTTGACCCAAGAAGCCTAGGGAGATTAGAGTATCGGTCGA	5.6 log2 normalized intensity
CAGCATGTCTTCTGACCTTTGGCAATATCTGCCTAGGGAGATTAGAGTATCGGTCGA	5.1 log2 normalized intensity
TTGCTTAAGCATAGCAAAAGTGACCTTTGCGCCTAGGGAGATTAGAGTATCGGTCGA	9.23 log2 normalized intensity
AATCAACCTTTGATCGTTTGCATGCAGGGCGCCTAGGGAGATTAGAGTATCGGTCGA	3.98 log2 normalized intensity
TAGCTTTAGCCGGACTTTGTCCTTTGATTTGCCTAGGGAGATTAGAGTATCGGTCGA	7.5 log2 normalized intensity
ATAGCAAACACGATTGGATGGAAGGTCCTTGCCTAGGGAGATTAGAGTATCGGTCGA	0.748 log2 normalized intensity
TTAAGAACTGGAGTAAAGGTCACTCTTGCTGCCTAGGGAGATTAGAGTATCGGTCGA	3.94 log2 normalized intensity
CCCCCAGTGGAATGTGCCCTTTGACCTCTCGCCTAGGGAGATTAGAGTATCGGTCGA	10.3 log2 normalized intensity
CCCCCACTGCCTGACCCCAAGTAATAGCCGGCCTAGGGAGATTAGAGTATCGGTCGA	5.69 log2 normalized intensity
AAAATACCTGGAAGTATTTATTGAGCACACGCCTAGGGAGATTAGAGTATCGGTCGA	-0.121 log2 normalized intensity
GATATTTAACCTTTGATCTGTAAGCTCTCTGCCTAGGGAGATTAGAGTATCGGTCGA	5.39 log2 normalized intensity
TTCCTGCATTAACATCAACATGGACTTTGAGCCTAGGGAGATTAGAGTATCGGTCGA	9.28 log2 normalized intensity
GAGAGAAAAAATCAGAGAGCAAAGGTGATCGCCTAGGGAGATTAGAGTATCGGTCGA	2.63 log2 normalized intensity
